Compound activity (PubChem BioAssay)
Calb FLC: C. albicans growth inhibition with fluconazole, primary screen, CaCi-2 strain, Alamar Blue fluorescence | C. albicans CaCi-2 (fluconazole-resistant clinical isolate) + fluconazole, 48 h | AID 1979, 2009 | growth inhibition, % (concentration not given with the values) | 300,000 tested, 0.57% active;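 active means growth inhibition above about 58% in most replicates, limit read from the data, passing the limit was not always enough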;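 further: all wells also contain fluconazole at 8 µg/ml as a sub-toxic cotreatment; 0% = median of DMSO wells and 100% = median of geldanamycin control wells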
SKKanGAS inh: S. pyogenes SKKanGAS growth inhibitors in kanamycin, primary screen, streptokinase expression inhibitor project, SKKanGAS strain, BacTiter-Glo luminescence. 300,000 tested, 1.3% active. inhibition, % at 7.5 µM. 6 h;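 active means mean replicate score, as percent of positive control median, at least 50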;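 further: strain carries kanamycin resistance gene driven by streptokinase promoter and grows in 40 µg/ml kanamycin; loss of luminescence reflects streptokinase promoter inhibition or plain growth inhibition; 0% = median of DMSO wells and 100% = positive control at its reference dose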
PfHsp90 yeast 2: growth inhibition of PfHsp90-expressing yeast, primary screen, antimalarial PfHsp90 inhibitor project, S. cerevisiae, BacTiter-Glo luminescence, single point, set 2 | AID 504621, 2011 | inhibition, % at 9.4 µM | BacTiter-Glo ATP, 48 h; yeast lacking PDR1 and PDR3 efflux regulators | 310,000 tested, 0.32% active;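 active means every replicate shows inhibition above about 80%, whatever the replicate mean, limit read from the data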;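 further: 0% = DMSO neutral controls and 100% = 20 µM radicicol positive controls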
tim23-1 inh: growth inhibitors of tim23-1 mutant yeast, primary screen, luminescence, uHTS | S. cerevisiae tim23-1 growth, BacTiter-Glo luminescence, 24 h | 330,000 tested, 1.3% active | AID 463212, 2010 | inhibition, % at 20 µM;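 active means growth inhibition of the mutant yeast at or above 50%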;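 further: temperature-sensitive mutant grown at 25 °C; plate controls were DMSO-treated mutant yeast for no effect and medium wells lacking yeast for full effect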
tim10-1 inh: growth inhibitors of tim10-1 mutant yeast, primary screen, luminescence, uHTS; S. cerevisiae tim10-1 ts strain growth, BacTiter-Glo, 24 h; AID 463190, 2010; inhibition, % at 20 µM; 330,000 tested, 2.2% active;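 active means inhibition of at least 40%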;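 further: mutant grown at 25 °C; 0% = DMSO wells with yeast and 100% = wells holding no yeast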
TIM10 inh: growth inhibitors of isogenic TIM10 control yeast, primary screen, counter-screen for tim10-1 yeast inhibitor project, luminescence, uHTS | S. cerevisiae TIM10 strain growth, BacTiter-Glo luminescence, 24 h | inhibition, % at 10 µM | 330,000 tested, 1.4% active;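 active means inhibition of 40% or more at the single tested concentration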;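 further: wild-type TIM10 isogenic control strain grown at permissive 25 °C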
tim10-1 confirm: growth inhibitors of tim10-1 mutant yeast, confirmation, single concentration, luminescence, S. cerevisiae; shares compounds with tim10-1 inh; S. cerevisiae tim10-1 ts strain growth, BacTiter-Glo, 24 h; inhibition, % at 20 µM; 7,400 tested, 56% active; AID 463213, 2010;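 active means inhibition of yeast growth at or above a set limit in either of two repeat tests at 20 µM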;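 further: tim10-1 mutant grown at permissive 25 °C to find synthetic lethal compounds; 0% = DMSO yeast wells and 100% = medium wells without yeast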
TIM10 conf: growth inhibitors of wild-type TIM10 yeast, confirmation, counter-screen for tim10-1 synthetic lethality project, single concentration, luminescence, S. cerevisiae | shares compounds with TIM10 inh | S. cerevisiae tim10 strain growth, BacTiter-Glo luminescence, 24 h | inhibition, % at 10 µM | 4,600 tested, 63% active;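 active means inhibition of yeast growth at or above a set limit in either of two replicates at 10 µM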;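 further: this counterscreen used the strain with wild-type TIM10; 0% = yeast with DMSO and 100% = medium wells lacking yeast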
An asterisk follows results filed as active; x = no result given. Compounds with a hit are over-represented: about 4.7% of the library has one in this group of screens.

SMILES	Calb FLC	SKKanGAS inh	PfHsp90 yeast 2	tim23-1 inh	tim10-1 inh	TIM10 inh	tim10-1 confirm	TIM10 conf
CCOc1ccc(-c2csc3nc[nH]c(=O)c23)cc1	-1	3	3	7	-11	7	x	x
COc1ccc(Br)cc1/C=N/NC(=O)CNC(=O)C1COc2ccccc2O1 (stereo not given)	-36	0	-1	15	28	13	x	x
CCOC(=O)C1CCCN(C(=O)c2sc3nc(-c4ccc(F)cc4)cn3c2C)C1 (stereo not given)	2	-4	3	41	53*	56*	48*	42*
CCN(CC(=O)NCc1cccs1)C(=O)CCC(=O)c1ccc(C)cc1	-6	24	x	11	11	9	x	x
O=S(=O)(c1ccccc1)N1N=C(c2ccccc2)CC1c1ccccc1F (stereo not given)	4	10	-4	35	35	24	x	x
Cc1c(C)n2c(SCC(=O)N3CCN(c4ccccc4)CC3)nnc2[nH]c1=O	5	-10	-22	-5	-11	3	x	x
Oc1ccc(/C=N/Nc2nccnc2Cl)c(O)c1	42	10	-7	47	61*	70*	28*	54*
COc1ccc(S(=O)(=O)N(C)C[C@H]2Oc3ccc(NS(=O)(=O)c4cn(C)cn4)cc3C(=O)N([C@H](C)CO)C[C@@H]2C)cc1	x	x	0	4	-5	-2	x	x
N#C/C(=C\c1ccc(-c2ccc(Br)cc2)o1)C(=O)NCCc1c[nH]c2ccccc12	x	x	-36	14	41*	37	21	x
Cc1ccc(/C(N)=N/OC(=O)c2ccc3ccccc3c2)cc1	0	-13	5	49	54*	55*	53*	66*
Cc1cc2ncn(-c3ncnc4scc(-c5ccccc5)c34)c2cc1C	17	7	-38	40	50*	41*	45*	37*
O=S1(=O)c2ccc(Br)cc2N2CCC[C@@H]2CN1Cc1ccccc1	x	x	59	45	11	-7	x	x
COc1ccccc1C(=O)Nc1ccc(S(=O)(=O)N2CCCCC2c2cccnc2)cc1 (stereo not given)	0	-1	-40	38	64*	63*	70*	78*
CC1CCCN(C(=O)Cn2c3ccccc3c3nc4n(c(=O)c32)CCS4)C1 (stereo not given)	34	45	12	4	13	5	x	x
COc1cccc(/C=c2\sc3nc(-c4cccs4)nn3c2=O)c1OC	-15	-6	0	37	42*	51*	33*	1
Cc1cccc(NC(=S)N=Nc2c(O)n(CN3CCOCC3)c3ccccc23)c1C	x	x	-103	35	59*	59*	36*	41*
Cc1ccc(SCc2[nH]nc3c2C(C(C)C)C(C#N)=C(N)O3)cc1 (stereo not given)	33	-4	-7	13	37	0	x	x
Cc1ccc(NC(=O)CN(C)CC(=O)Nc2sc3c(c2C(N)=O)CCC3)cc1	5	9	-18	6	-1	9	x	x
N/C(Cc1ccc(Cl)cc1Cl)=N\OC(=O)c1ccccc1	118*	10	x	20	65*	86*	24	84*
COc1ccc(Oc2nc(SC)nc3ccsc23)cc1	-23	16	0	32	19	24	x	x
COc1ccc(-c2oc3ccc(-c4cc(OC)c(OC)c(OC)c4)cc3c2-c2ccc(OC)nc2)cc1	-4	26	-9	-19	17	-2	x	x
CC(=O)c1cccc(NC(=O)COC(=O)CC2CC3CCC2C3)c1 (stereo not given)	x	x	-4	41	-12	31	x	x
COc1cccc(-c2nn(C)c3sc(C(=O)N4CCN(c5ccccn5)CC4)cc23)c1	5	15	-106	30	43*	41*	32*	-16
CCOC(=O)c1cnc2ccc(OC)cc2c1Nc1ccc2c(c1)OCCO2	-3	6	0	48	56*	43*	48*	14
CC(C)(C)C(=O)Nc1ccc(-c2nc3ccccc3c(=O)o2)cc1	x	x	1	10	28	30	x	x
SMILES	Calb FLC	SKKanGAS inh	PfHsp90 yeast 2	tim23-1 inh	tim10-1 inh	TIM10 inh	tim10-1 confirm	TIM10 conf
N#Cc1ccccc1COc1cccc2c1CCCC2O (stereo not given)	4	8	-1	37	21	13	x	x
O=C(c1cc(COc2ccc(F)cc2Cl)on1)N1CCC(OCc2cccnc2)CC1	0	-17	-2	3	53*	52*	48*	52*
O=C(/C=N/O)Nc1ccc2sc3ccccc3c2c1	5	-24	-37	22	-8	15	x	x
C=C1CCC[C@]2(C)C[C@H]3OC(=O)C(CN4CC(C)OC(C)C4)[C@H]3C[C@@H]12 (stereo not given in full)	-2	-5	8	43	42*	40*	31*	37*
CCOc1ccc(Cl)cc1S(=O)(=O)n1nnc2ccccc21	-7	-2	-6	47	46*	51*	42*	-9
COc1ccc(OC)c(NC(=O)CC2C(=O)NCCN2C(=O)c2ccccc2)c1 (stereo not given)	1	-1	-4	4	-6	0	x	x
CC(C)C(=O)Nc1nnc(NC(=S)Nc2ccccc2)s1	2	-1	-18	3	21	13	x	x
CCOC(=O)C1(S(=O)(=O)c2ccc(Cl)cc2)CCN(Cc2ccc(Cl)cc2)CC1	-18	12	0	49	48*	42*	28	34*
CCn1c(SCC(=O)NC2CCCCC2)nnc1-c1ccccc1F	-6	2	14	-10	-31	-16	x	x
O=[N+]([O-])c1cc(S(=O)(=O)C(F)(F)F)ccc1Sc1nc2ccccc2s1	111*	89*	109*	34	45*	55*	74*	75*
CCOc1cc(/C=N/NC(=O)c2cc(-c3cccnc3)nc3ccccc23)ccc1O	3	2	-13	39	45*	44*	38*	28
CN(CC(=O)Nc1ccc(F)cc1)CC(=O)NC1CCCCC1	x	x	11	6	10	10	x	x
COc1ccc(C(C#N)=C2C=CC(=NO)C=C2)cc1	2	19	115*	45	50*	81*	54*	91*
O=C(Nc1cc(Sc2ccccn2)cc([N+](=O)[O-])c1)c1cccc(Cl)c1	113*	14	-12	38	42*	54*	34*	-1
O=C1/C(=C/c2cccc([N+](=O)[O-])c2)CSc2ccc(Cl)cc21	3	9	11	15	15	15	x	x
S=C(NN=C1C2CC3CC(C2)CC1C3)Nc1ccccc1	-1	-3	0	48	60*	51*	46*	-25
